Bioassay records from PubChem.
The full list was thinned out, with hits kept by preference.
nsP2pro inh = blocks chikungunya virus nsP2 protease peptide cleavage. FRET peptide cleavage, nsP2pro, fluorescence 1 h. 31,000 compounds, 1.1% hits. AID 1964107. Potency, µM (series often up to 24.9 µM), for inactives: at the highest dose activity change, negative = inhibition, hits mostly inhibitors. Q8JUX6; note: nearly all actives have a fitted effect of over 60% in size
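Purified recombinant nsP2pro (150 nM final) in 10 mM Tris-HCl pH 8.0 with 0.01% Tween 20 was preincubated 15 min at room temperature with compound (7 concentrations, up to 25 uM). FRET peptide 2 substrate (2.5 uM final) was then added; fluorescence was read after 1 h.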
nsP2 cell sec = cell-based CHIKV nsP2 protease inhibition, secondary; AID 1964100; shares compounds with nsP2pro inh; Potency, µM (doses to about 51.1 µM), for inactives: at the highest dose activity change, negative = inhibition, most hits filed as inhibitors; 450 compounds, 10% hits; cell-based CHIKV nsP2 protease reporter assay; note: nearly all actives have a fitted effect of over 70% in size
CHIKV NSP2 FL = full-length CHIKV NSP2 protease inhibition, selectivity; shares compounds with nsP2pro inh; 410 compounds, 39% hits; Full-length CHIKV NSP2 protease enzymatic counterscreen; AID 1964101; Potency, µM (top dose mostly 50.7 µM), without a hit: top-dose activity change, negative = inhibition, actives largely listed as inhibitors; note: nearly all actives have a fitted effect of over 65% in size
Furin counter = selectivity counter-screen for CHIKV nsP2 protease inhibitors: human furin; Potency, µM (top dose mostly 50.6 µM), without a hit: top-dose activity change, negative = inhibition, actives largely listed as inhibitors; 410 compounds, 6% hits; shares compounds with nsP2pro inh; Recombinant human furin enzymatic counterscreen, fluorogenic substrate
Target sequence (P09958 whole entry, looked up): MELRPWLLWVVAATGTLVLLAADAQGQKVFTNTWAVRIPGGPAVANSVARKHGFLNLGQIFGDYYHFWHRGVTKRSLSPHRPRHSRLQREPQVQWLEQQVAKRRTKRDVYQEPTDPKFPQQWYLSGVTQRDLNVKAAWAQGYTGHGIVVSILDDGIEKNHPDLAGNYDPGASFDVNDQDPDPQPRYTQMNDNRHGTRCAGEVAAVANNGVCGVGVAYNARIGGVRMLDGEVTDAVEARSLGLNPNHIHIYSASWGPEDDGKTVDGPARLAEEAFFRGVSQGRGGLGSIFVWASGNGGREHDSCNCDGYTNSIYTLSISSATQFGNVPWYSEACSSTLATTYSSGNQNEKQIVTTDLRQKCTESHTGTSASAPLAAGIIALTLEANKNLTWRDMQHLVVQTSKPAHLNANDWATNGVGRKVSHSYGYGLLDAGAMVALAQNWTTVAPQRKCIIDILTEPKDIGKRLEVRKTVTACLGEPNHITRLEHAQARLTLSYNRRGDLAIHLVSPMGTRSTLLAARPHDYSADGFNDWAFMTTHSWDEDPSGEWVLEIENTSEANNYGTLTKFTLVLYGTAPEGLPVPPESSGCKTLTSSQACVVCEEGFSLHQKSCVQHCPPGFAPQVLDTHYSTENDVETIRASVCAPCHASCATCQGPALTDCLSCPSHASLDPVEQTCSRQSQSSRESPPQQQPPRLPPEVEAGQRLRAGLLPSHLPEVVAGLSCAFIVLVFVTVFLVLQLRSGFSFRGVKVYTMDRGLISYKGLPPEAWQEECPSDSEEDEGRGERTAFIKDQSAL
NS23 peptide cs = selectivity test for CHIKV nsP2 protease inhibitors: endogenous NS2/3 peptide. shares compounds with nsP2pro inh. Purified CHIKV nsP2 protease, endogenous NS2/3 peptide cleavage. Potency, µM (series often up to 51 µM), for the others: top-dose activity change, negative = inhibition, most hits filed as inhibitors. 410 compounds, 34% hits; note: nearly all actives have a fitted effect of over 55% in size
Papain counter = inhibits papain in a CHIKV nsP2 protease selectivity counterscreen. purified papain protease activity, enzymatic inhibition. Potency, µM (series often up to 51 µM), for inactives: at the top dose activity change, negative = inhibition, actives largely listed as inhibitors. shares compounds with nsP2pro inh. 410 compounds, 5% hits
nsP2pro conf qHTS = confirmation of CHIKV nsP2 protease inhibitors. shares compounds with nsP2pro inh. CHIKV nsP2 protease enzymatic activity, qHTS. Potency, µM (doses to about 25.5 µM), inactives show at the top dose activity change, negative = inhibition, most hits filed as inhibitors. 410 compounds, 43% hits. AID 1964105; note: nearly all actives have a fitted effect of over 75% in size
HCV NS3 counter = HCV NS3/4A protease inhibition, counterscreen; Potency, µM (titrated, usually from 50.9 µM), most hits filed as inhibitors; shares compounds with nsP2pro inh; 410 compounds, 20% hits; HCV NS3/4A protease biochemical counterscreen; note: nearly all actives have a fitted effect of over 55% in size
* hit, by the source's call; i = inactive; u = inconclusive; ! = a repeat was not active; [ ] = remark or other dose. Calls come from the whole dose curve. % is set by controls: 0 for no effect and ±100 for the full control effect; potency is the fitted concentration of half-maximal effect.

SMILES	nsP2pro inh	others
C/C=C(\C)C(=O)O[C@@H](C)[C@H]1CC[C@]2(O)C3CCC4C[C@@H](OC5CC(OC)C(OC6CC(OC)C(OC7CC(OC)C(OC8OC(C)C(OC9OC(CO)C(O)C(O)C9O)C(OC)C8O)C(C)O7)C(C)O6)C(C)O5)CC[C@]4(C)C3[C@H](O)[C@@H](O)[C@]12C (stereo not given in full)	3%[5.1 µM]
COc1cccc(CNc2ccc(S(=O)(=O)Nc3nc4ccccc4o3)cc2)c1O	i
CN(C)c1cccc(Oc2nnnn2[C@H]2CO[C@H]3[C@@H]2OC[C@@H]3NCC2CC2)c1	-2%[39.2 µM]
COc1cccc(CN2CCCCC2c2nc(CCOCC3CCOCC3)no2)c1 (stereo not given)	i
Cc1nc(-c2ccccc2)oc1-c1ccc2ncnc(NCCc3cnc[nH]3)c2c1	i
O=C(NCc1ccc(F)c(F)c1)c1ccc2nnc(-c3cc[nH]c3)n2c1	5%
CC(C)=CCc1c(O)cc2oc3cc(C)cc(O)c3c2c1C	20%
Cn1c(Cn2ccnc2)nnc1C1CC(NC(=O)c2ccc(CO)o2)C1 (stereo not given)	4%
CC(C)(O)/C=C/C(=O)[C@](C)(O)[C@H]1[C@H](O)C[C@@]2(C)[C@@H]3CC=C4[C@@H](C[C@H](O[C@@H]5O[C@H](CO)[C@@H](O)[C@H](O)[C@H]5O)C(=O)C4(C)C)[C@]3(C)C(=O)C[C@]12C	13%[10 µM]
O=C1Nc2ccccc2/C1=C/c1cccc(C(=O)O)c1	i
Cc1nn(-c2ccccn2)c(C)c1[C@@H]1C=C[C@@H](NC(=O)CCC(=O)O)C1	3%[39.2 µM]
Cc1cccc(C(=O)Nc2ccc(N3CCN(c4ccc(F)cc4)CC3)c(C(=O)O)c2)c1	u	nsP2 cell sec=50%;CHIKV NSP2 FL=7.3µM*;Furin counter=-23%;NS23 peptide cs=16µM*;Papain counter=-3%;nsP2pro conf qHTS=9µM*;HCV NS3 counter=4.1µM*
Cc1nn(-c2ccc(C(F)(F)F)cc2)c(C)c1[C@@H]1C=C[C@@H](NC(=O)NC(C)C)C1	1.4µM*	nsP2 cell sec=2.1µM*;CHIKV NSP2 FL=-4%;Furin counter=15µM*;NS23 peptide cs=19µM*;Papain counter=-1%;nsP2pro conf qHTS=2.6µM*;HCV NS3 counter=12µM*
C=C1C(=O)O[C@@H]2/C=C(/C)CC3C=C(C[C@H](OC(=O)/C(C)=C\C)[C@@H]12)C(=O)O3 (stereo not given in full)	-30%
N#Cc1ccc([C@H]2CCc3cncn32)c(F)c1	1%
COC(=O)C#Cc1ccc([N+](=O)[O-])cc1	0.99µM*	nsP2 cell sec=u;CHIKV NSP2 FL=1.2µM*;Furin counter=-6%;NS23 peptide cs=2.9µM*;Papain counter=-12%;nsP2pro conf qHTS=0.56µM*;HCV NS3 counter=i
O=C(Cn1cc(CNC(=O)c2ccccc2)nn1)Nc1cc(C(F)(F)F)ccc1Cl	-4%
O=C(O/N=C1\c2ccccc2-c2nc3ccccc3nc21)c1ccco1	u	nsP2 cell sec=1%;CHIKV NSP2 FL=3.7µM*;Furin counter=-10%;NS23 peptide cs=u;Papain counter=2.6µM*;nsP2pro conf qHTS=3.2µM*;HCV NS3 counter=i
CCN(CC)C(=O)[C@@H]1CCC[C@@H](NC(=O)c2ccc(OC)cc2)CN(C)C(=O)C1	i
C[n+]1c2cc(N)ccc2cc2ccc(N)cc21 (tested in a mixture with another compound)	u	nsP2 cell sec=u;CHIKV NSP2 FL=-4%;Furin counter=u;NS23 peptide cs=u;Papain counter=u;nsP2pro conf qHTS=47%;HCV NS3 counter=i
CCC(=O)O[C@@H]1CC(=O)O[C@H](C)C/C=C/C=C/[C@@H](O)[C@H](C)C[C@H](CC=O)[C@H](OC2O[C@H](C)[C@@H](O[C@H]3C[C@@](C)(O)[C@@H](OC(=O)CC)[C@H](C)O3)[C@H](N(C)C)[C@H]2O)[C@H]1OC (stereo not given in full)	0%
CN(C[C@@H]1COCCO1)S(=O)(=O)Nc1ccc2ccc3ncc(-c4cnn(C)c4)cc3c(=O)c2c1	22%
Cc1cccc(C(=O)N2C[C@H]3OC(=O)N(CCCN4CCOCC4)[C@H]3C2)c1	2%
COC[C@H]1OC(=O)c2coc3c2[C@@]1(C)C1=C(C3=O)C2CCC(=O)[C@@]2(C)C[C@H]1OC(C)=O (stereo not given in full)	9.9µM*	nsP2 cell sec=-1%;CHIKV NSP2 FL=-11%;Furin counter=-6%;NS23 peptide cs=-17%;Papain counter=-7%;nsP2pro conf qHTS=-25%;HCV NS3 counter=i
Cc1nc(C2CCCN2Cc2ccc(-c3ccn[nH]3)o2)cs1 (stereo not given)	8.9µM*	nsP2 cell sec=14%;CHIKV NSP2 FL=u;Furin counter=-3%;NS23 peptide cs=u;Papain counter=-6%;nsP2pro conf qHTS=u;HCV NS3 counter=u
SMILES	nsP2pro inh	others
Cc1nn(CCC#N)c(C)c1[C@@H]1C=C[C@@H](NC(=O)c2cccs2)C1	u	nsP2 cell sec=4%
O=C(NCc1nnc2n1CCCCC2)C1CC2(CCNCC2)CN1 (stereo not given)	i
CCc1ccc(NS(=O)(=O)c2ccc3[nH]c4c(c3c2)CCCCCC4)cc1	-19%
CCCCc1ccc(NS(=O)(=O)c2ccc(F)cc2)cc1	-9%
Cc1c(-c2cnccn2)ssc1=S	5µM*!	nsP2 cell sec=u;CHIKV NSP2 FL=13µM*;Furin counter=-13%;NS23 peptide cs=9.2µM*;Papain counter=-23%;nsP2pro conf qHTS=4µM*;HCV NS3 counter=i
C=C(C(=O)OC)[C@]12O[C@@](C)(CC[C@@]3(O)/C(=C\C)C(=O)O[C@]3(C)C[C@@H]1OC(=O)C(CO)CN1CCCC1C(=O)O)CC2=O (stereo not given in full)	u	nsP2 cell sec=-3%[17.6 µM];CHIKV NSP2 FL=2.4µM*;Furin counter=-7%[17.3 µM];NS23 peptide cs=u;Papain counter=-22%[17.2 µM];nsP2pro conf qHTS=2.1µM*;HCV NS3 counter=u
CC1CCCCCCCc2cc(O)cc(O)c2C(=O)O1 (stereo not given)	134%
Oc1cc(CNC(=S)/C=C/c2cc(O)c(O)c(Br)c2)cc(O)c1O	5.6µM*	nsP2 cell sec=0.22µM*;CHIKV NSP2 FL=15µM*;Furin counter=u;NS23 peptide cs=6.5µM*;Papain counter=u;nsP2pro conf qHTS=5µM*;HCV NS3 counter=3.7µM*
CCOc1ccc(CCNC(=O)c2cc3cnccc3n2Cc2cccc(C)n2)cc1OCC	0%
COc1cc(CCN)ccc1O	u	nsP2 cell sec=8%;CHIKV NSP2 FL=-3%;Furin counter=3%;NS23 peptide cs=-4%;Papain counter=-8%;nsP2pro conf qHTS=-15%;HCV NS3 counter=i
CC1=C2CC(O)(C(C)(C)O)C(O[C@@H]3O[C@H](CO)[C@@H](O)[C@H](O)[C@H]3O)CC(C)C2CC1=O (stereo not given in full)	30%[10 µM]
CCCc1cc(C)[nH]c(=O)c1CNC(=O)c1cc(-c2ccc(N3CCN(C(C)C)CC3)nc2)cc2c1cnn2C(C)C	91%
C=C1CC23CC1CCC2C12OC(=O)C(C)(C(O)C(O)C1O)C2C3C(=O)O (stereo not given)	u	nsP2 cell sec=3%[33.5 µM];CHIKV NSP2 FL=u;Furin counter=-4%[33.5 µM];NS23 peptide cs=-22%[33.5 µM];Papain counter=-11%[33.5 µM];nsP2pro conf qHTS=u;HCV NS3 counter=i
O=S(=O)(NCCSc1nnnn1-c1ccccc1)c1ccc(F)cc1	3%
COc1ccc(CCCN2C(=O)O[C@@H]3CN(S(=O)(=O)N(C)C)C[C@@H]32)cc1	1%
COc1ccc(C2Nc3ccccc3C(=O)N2CC(C)(C)C)cc1COc1ccc(NC(C)=O)cc1 (stereo not given)	2%
CCCNC(=O)N[C@@H]1CCC[C@@H](C(=O)NCCOC)CC(=O)N(C)C1	4µM*	nsP2 cell sec=21%;CHIKV NSP2 FL=15µM*;Furin counter=u;NS23 peptide cs=24µM*;Papain counter=4%;nsP2pro conf qHTS=4.1µM*;HCV NS3 counter=u
CC1CCC2(CO)C(C(=O)O)=CCCC2C1(C)CCc1ccoc1 (stereo not given)	48%
CCN(CC)Cc1cccc(NS(=O)(=O)NCc2ccccc2)c1	-21%
Cc1ccccc1-n1c(CF)nc2ccc(N)cc2c1=O	5%
CN1C[C@H](C(=O)N[C@]2(C)O[C@@]3(O)[C@@H]4CCCN4C(=O)[C@H](Cc4ccccc4)N3C2=O)C=C2c3cccc4[nH]cc(c34)C[C@H]21	u	nsP2 cell sec=9%;CHIKV NSP2 FL=u;Furin counter=-14%;NS23 peptide cs=13µM*;Papain counter=46%;nsP2pro conf qHTS=u;HCV NS3 counter=i
O=C1NCCCCCCN(C(=O)CCc2ccccc2)[C@H]2CCCC[C@@H]12	i
Cc1cc(O)c2c(c1)C(=O)c1cccc(O)c1C2=O	u	nsP2 cell sec=9%;CHIKV NSP2 FL=u;Furin counter=-4%;NS23 peptide cs=-8%;Papain counter=-6%;nsP2pro conf qHTS=u;HCV NS3 counter=i
CC(=O)OC(CSC1CCC(=O)OC(C)CCC(=O)C1)C(=O)O (stereo not given)	u	nsP2 cell sec=6%[33.5 µM];CHIKV NSP2 FL=-5%[33.5 µM];Furin counter=-5%[33.5 µM];NS23 peptide cs=-11%[33.5 µM];Papain counter=-11%[33.5 µM];nsP2pro conf qHTS=u;HCV NS3 counter=u
Cc1cc(C(=O)N2CCc3ncnc(N4CCOCC4)c3CC2)n(C)n1	-3%
COc1cc(O)c(C(CC(=O)N2CCCC(COc3ccc(F)cc3)C2)c2ccc3c(c2)OCO3)c(OC)c1 (stereo not given)	4%[39.2 µM]
